Compound activity from PubChem.
HCV inhibitor: qHTS Assay for Inhibitors of Hepatitis C Virus (HCV). Potency, µM (highest dose often 41.8 µM), for inactives: at the top dose activity change, negative = inhibition, usual class: inhibitors. AID 651820, 2012. 3.4% of 340,000 active. Huh7.5.1 HCVcc-Cre infection, luciferase reporter, 44 h; also: potency is read from the fitted curve at half-maximal effect
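Reporter virus HCVcc-Cre (~0.5 moi) infects cells exposed to compound; seeding density 1,000 cells/well with 4 h settling beforehand. Luminescence, 15 sec read, taken 44 h post-infection following a 15 min RT substrate incubation.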
HCMV antiviral: qHTS Assay for inhibitors of the human cytomegalovirus (HCMV) | HFF cells, HCMV-luciferase reporter, 72 h; stronger effect = lower value | activity change, negative = inhibition, % at 57.5 µM | 4.5% of 410,000 active; in the data active = activity change below about -60%; inconclusive = no clear call, values can overlap the other calls; inactive = above about -39%
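Steps: HFFs plated, 16 h 37C; compounds added; HCMV-luciferase added to MOI 1 PFU/cell; 72 h 37C; OneGlo reagent, 5 min room temperature; luminescence read, normalized to controls.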
Pf growth 48h: Primary qHTS for delayed death inhibitors of the malarial parasite plastid, 48 hour incubation | P. falciparum luciferase growth in erythrocytes, 48 h | Potency, µM (series often up to 28.7 µM), for inactives: at the top dose activity change, negative = inhibition, most hits filed as inhibitors | 5.9% of 310,000 active; also: potency is read from the fitted curve at half-maximal effect
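A one-generation exposure of luciferase-tagged malaria parasites in RPMI 1640/Albumax erythrocyte culture, 37 C and 5% CO2. Inhibition is inferred from decreased luminescence after adding detection reagent.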
Pf growth 96h: Primary qHTS for delayed death inhibitors of the malarial parasite plastid, 96 hour incubation; P. falciparum luciferase reporter growth, 96 h; AID 504834, 2011; 6.9% of 320,000 active; Potency, µM (highest dose often 28.7 µM), inactives show at the highest dose activity change, negative = inhibition, actives largely listed as inhibitors; also: potency is read from the fitted curve at half-maximal effect
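Infected RBCs, 2% Hct / 0.05% parasitemia final; luciferase-reporter P. falciparum; cpd 96 h, 37 C, 5% CO2; luciferase detection reagent; luminescence.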
Numbers without * were called inactive; ? = inconclusive; / = not tested or not shown. This is a sample that favours compounds with a hit; in the whole collection about 13% have one here. Unless noted, calls follow the shape of the dose curve; as a rule, active = well fitted inhibition curve with a large enough effect; inconclusive = small, poorly fitted or top-dose-only effect, or another doubt; inactive = no such curve, though single readings can be large or run the other way. % is scaled to controls: 0 for no effect and ±100 for the full control effect.

SMILES	HCV inhibitor	HCMV antiviral	Pf growth 48h	Pf growth 96h
Cc1c(Cl)cccc1NC(=O)Cn1cnc2nc3c(cc2c1=O)CCCC3	/	23	/	/
C[C@]12CCC3C(CC[C@H]4C[C@@H](O)CC[C@]34C)C1CC[C@@]2(O)C(F)(F)F (some centres undefined)	3%	-61*	/	/
CCOC(=O)N1CCN(C(=O)c2ccc3c(c2)N(Cc2ccccc2F)C(=O)c2ccccc2S3=O)CC1 (centres undefined)	/	13	/	/
O=c1c2ccccc2nc(CSc2ncnc3nc[nH]c23)n1-c1cccc(C(F)(F)F)c1	-13%	-3	?	/
CN1CCN(C(=O)c2cc3ccccc3[nH]2)CC1	24%	37	6%	?
Cc1cccc2sc(NNC(=O)c3ccc(S(=O)(=O)N4CC(C)CC(C)C4)cc3)nc12 (centres undefined)	?	-99*	?	2.9µM*
COc1cc2cc(CN(CCCN3CCOCC3)C(=O)Nc3ccccc3F)c(=O)[nH]c2cc1OC	10%	?	-6%	28%
CC(=O)Nc1ccc(S(=O)(=O)Nc2ccc3c(c2)CCC3)cc1	?	-60*	9%	-5%
COc1ccc(C)cc1NC(=O)CSc1nc(=O)n(Cc2ccco2)c2c1CCC2	/	-2	/	/
COc1ccccc1NC(=O)C1=C(C)Nc2nc(CCCO)nn2C1c1cccc(O)c1 (centres undefined)	/	14	/	/
Cc1ccccc1C(=O)N1CCc2cc(-c3nc(NC(=O)Cc4ccc5c(c4)OCO5)sc3C)ccc21	3.2µM*	/	?	54%
COc1ccc(-c2cc(C(=O)Nc3c(C)nn(Cc4ccccc4C)c3C)no2)cc1	/	-21	/	/
Cc1ccc(CNS(=O)(=O)c2ccc3c(c2)CCN3C(=O)C2CCC2)cc1	7%	-23	18%	13µM*
CCOc1ccc(C(C)NC(=O)Cc2ccccc2F)cc1OCC (centres undefined)	-4%	21	?	1.3µM*
COc1ccc(-c2csc(C3=C(O)CN(Cc4ccc(Cl)cc4)C3=N)n2)cc1OC	11µM*	-33	?	/
Cc1cccc(NS(=O)(=O)c2ccc3c(c2)Cc2cc(S(=O)(=O)Nc4cccc(C)c4C)ccc2-3)c1C	-26%	-10	9.3µM*	25%
COc1cccc(-n2nc(-c3ccnn3-c3ccc(F)cc3)c(=O)n(C)c2=O)c1	16%	-35	/	12µM*
N#Cc1cccc(NC(=O)CNc2cccc(S(=O)(=O)N3CCCC3)c2)c1	2.5µM*	-26	10µM*	?
Cc1cc(NS(=O)(=O)c2ccc(NC(=O)c3ccccc3C)cc2)no1	8%	-2	0%	31%
COc1ccc(OC)c(CNC(=O)C2CCN(S(=O)(=O)c3cn(C)cn3)CC2)c1	/	51	/	/
COc1ccc(NC(=O)CSC2=Nc3ccccc3C3=NC(CC(=O)NCc4ccc(F)cc4)C(=O)N23)cc1 (centres undefined)	/	8	/	/
CCOc1cc(N2CCOCC2)c(OCC)cc1NC(=O)CSc1ccccc1C(=O)O	-9%	-26	?	9.3µM*
COc1ccc(Nc2nc3ccccc3nc2NS(=O)(=O)c2ccc(Cl)cc2)cc1OC	/	-18	/	/
CCNC(=O)NC(=O)C(C)SCc1ccccc1C (centres undefined)	4%	-28	12%	6.6µM*
CCc1ccc(C(=O)N/N=C/c2ccncc2)s1	13µM*	38	?	-11%
SMILES	HCV inhibitor	HCMV antiviral	Pf growth 48h	Pf growth 96h
CCOc1cccc(OCCCCn2cnc3ccccc3c2=O)c1	7%	89	-9%	-13%
CC(C)CCn1nnc2sc(-c3ccccc3)cc2c1=O	/	3	/	/
C[C@@H]1CN([C@@H](C)CO)C(=O)c2cc(Br)cnc2O[C@@H]1CN(C)Cc1ccccn1	/	8	/	/
S=c1sc2c(Cl)ncnc2n1-c1ccccc1	4µM*	24	-22%	0%
O=C(Nc1cc(S(=O)(=O)N2CCCCC2)ccc1Cl)C1=NN(c2ccccc2)C(=O)CC1	10%	2	?	?
CC(C)COCC(CN(Cc1ccccc1)c1ccccc1)N1CCCC1 (centres undefined)	4%	-67*	11µM*	?
OC(CNCc1ccco1)Cn1c2ccc(Br)cc2c2cc(Br)ccc21 (centres undefined)	?	33	/	0.29µM*
COc1ccc(CN(C(=O)c2snc(C(N)=O)c2N)C(C(=O)NC2CCCC2)c2cc(OC)ccc2OC)cc1 (centres undefined)	-2%	19	10µM*	2.1µM*
CCOc1ccc(OCC(=O)NCCS(=O)(=O)N2CCN(c3ccc(OC)cc3)CC2)cc1	/	-36	/	/
CCOCCCn1c(N)c(C(=O)Nc2sc3c(c2C(=O)OC)CCCC3)c2nc3ccccc3nc21	11%	19	15µM*	?
Cc1ccc(-n2ncc(C(=O)Nc3cc(Cl)ccc3C)c2C2CCNCC2)cc1C	-11%	-91*	?	-12%
Cc1cccc2cc(C#N)c(SCC#N)nc12	4%	-67*	33%	-13%
CCC(=O)N1CCc2cc(S(=O)(=O)NC(Cc3ccccc3)C(=O)Nc3ccccc3C)ccc21 (centres undefined)	/	2	/	/
CC1=C(C(=O)NC(C)c2ccc3c(c2)OCCO3)C2(CCC(C)CC2)OC1=O (centres undefined)	-3%	-5	?	10µM*
O=C(O)C(Oc1ccc2c3c(c(=O)oc2c1)CCC3)c1ccccc1 (centres undefined)	4%	-101*	15%	33%
Cc1cc2cc(CCNC(=O)c3ccc(S(=O)(=O)N4CCCC4)cc3)c(=O)[nH]c2cc1C	?	-14	9.3µM*	?
COc1ccc(-n2ncc(C(=O)N3CCN(C(=O)c4ccco4)CC3)c2C2CCN(C(=O)OC(C)(C)C)CC2)cc1	/	0	/	/
Cc1cccc(NC(=O)CN2C(=S)NC(C)(C)CC2C)c1 (centres undefined)	5%	10	-3%	10µM*
Cc1cccc(C)c1OCc1cc(C(=O)N(Cc2c(C)nn(C)c2C)C2CC2)no1	10µM*	0	-24%	-5%
COc1ccc(C(C)=O)cc1Cn1nc(C)c([N+](=O)[O-])c1C	?	-23	19µM*	?
CCOC(=O)c1sc(=S)n(-c2ccc(C)cc2)c1SC	-13%	?	1.2µM*	0.47µM*
COc1ccc(CNC(=O)c2ccc(S(=O)(=O)N3CCOCC3)cc2)cc1	-9%	-38	-25%	?
COc1ccc(C2C(C#N)=C(N)OC3=C2C(=O)CCC3)cc1Cn1nc(C)c([N+](=O)[O-])c1C (centres undefined)	-27%	66	12µM*	24%
S=C(NCc1ccccc1)N1CCN(Cc2ccc3c(c2)OCO3)CC1	3%	-35	34%	-21%
COc1ccc(NS(=O)(=O)c2cc(OCC(N)=O)c(C)cc2Cl)cc1	-10%	-29	10µM*	2.1µM*
SMILES	HCV inhibitor	HCMV antiviral	Pf growth 48h	Pf growth 96h
COc1ccc(-c2nc3ccc(C(=O)NCC(OC)OC)cc3nc2-c2ccc(OC)c(OC)c2)cc1OC	-27%	37	4.1µM*	13%
COc1ccc(NC(=O)Nc2nnc(N(CC(C)C)CC(C)C)s2)c(OC)c1	/	-12	/	/
Fc1ccc(-n2nnc(-c3ccccc3Cl)n2)cc1	13%	-29	16%	?
Cc1ccc(CNC(=O)CCCn2nc(C)n3c(cc4sccc43)c2=O)cc1	/	-28	/	/
COc1ccc(/C=C/c2c(-c3ccccc3OC)sc3ccccc23)cc1OC	?	15	/	/
CCOC(=O)/C(C#N)=C/c1c(N2CCN(C)CC2)nc2c(C)cccn2c1=O	-10%	-12	9%	4%
COCCNC(=O)Cn1cc(S(=O)(=O)Cc2ccccc2Cl)c2ccccc21	/	0	/	/
CCCN(CCC)C(=O)CCSCCC(=O)N(CCC)CCC	3%	-102*	14%	-8%
CCOc1cc2c(cc1OCC)C(c1c(F)cccc1Cl)CC(=O)N2 (centres undefined)	/	-14	/	/
O=C(NC1CCCC1)C1C(c2ccc(C(F)(F)F)cc2)=Nc2ccccc2N1C(=O)c1cccc2ccccc12 (centres undefined)	/	10	/	/
